Data published in the supplement of paper PMC12808144.

System: Mel-DCC-11-R
Assay: cell viability relative to DMSO control (fraction of DMSO control); higher = less cytotoxic, active = 0.8 or less
Settings: 1 µM; 120 h; vemurafenib co-treatment 8 µM
Method in brief: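 Cells in 40 µl per well went into 384-well plates pre-spotted acoustically with a TargetMol library of 315 approved anti-cancer drugs, each at 1 µM in duplicate, for 120 h. Seeding was 2500/well for NHEM-hTERT immortalized melanocytes and 1500/well for patient-derived Mel-DCC-11 and its resistant subline Mel-DCC-11-R, which was run alone and with 8 µM of its selecting drug. Luminescence was read with ATPlite 1step. Viability was normalised to vehicle-treated controls and averaged over duplicates.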

| SMILES | cell viability |
| --- | --- |
| COc1cccc2c1C(=O)c1c(O)c3c(c(O)c1C2=O)C[C@@](O)(C(=O)CO)C[C@@H]3O[C@H]1C[C@H](N)[C@H](O[C@H]2CCCCO2)[C@H](C)O1 [Pirarubicin] | 0.0504 (active) |
| CC(=O)c1c(C)c2cnc(Nc3ccc(N4CCNCC4)cn3)nc2n(C2CCCC2)c1=O.Cl [Palbociclib hydrochloride] | 1.08 (inactive) |
| CCC1(O)C(=O)OCc2c1cc1n(c2=O)Cc2cc3cc(O)ccc3nc2-1 (configuration not stated) [Hydroxy Camptothecine] | 0.224 (active) |
| CN(C)N=Nc1[nH]cnc1C(N)=O [Dacarbazine] | 1.17 (inactive) |
| O=C(CCCCCCNC(=O)c1cnc(N(c2ccccc2)c2ccccc2)nc1)NO [Rocilinostat] | 0.644 (active) |
| CNC(=O)c1c(C)oc2cc(Oc3ncnc4cc(OC)c(OC)cc34)ccc12 [Fruquintinib] | 1.05 (inactive) |
| NC(=O)N1CCC(CC(=O)N2CCC([C@H]3c4ncc(Br)cc4CCc4cc(Cl)cc(Br)c43)CC2)CC1 [Lonafarnib] | 0.889 (inactive) |
| CCOc1cc2ncc(C#N)c(Nc3ccc(OCc4ccccn4)c(Cl)c3)c2cc1NC(=O)/C=C/CN(C)C [Neratinib] | 0.643 (active) |
| Cc1cc(Nc2cc(N3CCN(C)CC3)nc(Sc3ccc(NC(=O)C4CC4)cc3)n2)n[nH]1 [Tozasertib] | 0.752 (active) |
| COc1cc(N2CCC(N3CCN(C)CC3)CC2)ccc1Nc1ncc(Cl)c(Nc2ccccc2P(C)(C)=O)n1 [Brigatinib] | 0.867 (inactive) |
| Nc1ncn([C@@H]2O[C@H](CO)[C@@H](O)[C@H]2O)c(=O)n1 [Mylosar] | 0.745 (active) |
| Nc1nc2[nH]nnc2c(=O)[nH]1 [8-Azaguanine] | 1.05 (inactive) |
| C=CC(=O)Nc1cccc(Nc2nc(Nc3ccc(N4CCN(C(C)=O)CC4)cc3OC)ncc2C(F)(F)F)c1 [Rociletinib] | 0.836 (inactive) |
| Oc1c(I)cc(Cl)c2cccnc12 [Clioquinol] | 0.847 (inactive) |
| COc1cc2nccc(Oc3ccc(NC(=O)C4(C(=O)Nc5ccc(F)cc5)CC4)cc3)c2cc1OC.O=C(O)C[C@H](O)C(=O)O | 0.365 (active) |
| O=c1c(-c2ccc(O)cc2)coc2cc(O)cc(O)c12 [Genistein] | 1.02 (inactive) |
| CCc1c2c(nc3ccc(OC(=O)N4CCC(N5CCCCC5)CC4)cc13)-c1cc3c(c(=O)n1C2)COC(=O)[C@]3(O)CC.Cl.O.O.O [Irinotecan hydrochloride trihydrate] | 0.937 (inactive) |
| COC(=O)c1ccc2c(c1)NC(=O)/C2=C(\Nc1ccc(N(C)C(=O)CN2CCN(C)CC2)cc1)c1ccccc1 [Nintedanib] | 0.803 (inactive) |
| C[C@@H](CN1CC(=O)NC(=O)C1)N1CC(=O)NC(=O)C1.Cl [Dexrazoxane HCl] | 1.13 (inactive) |

| SMILES | cell viability |
| --- | --- |
| CC(=O)c1c(C)c2cnc(Nc3ccc(N4CCNCC4)cn3)nc2n(C2CCCC2)c1=O [Palbociclib] | 1.15 (inactive) |
| Cc1ccc(-c2ncc(Cl)cc2-c2ccc(S(C)(=O)=O)cc2)cn1 [Etoricoxib] | 1.06 (inactive) |
| C1=C/COCc2cc(ccc2OCCN2CCCC2)Nc2nccc(n2)-c2cccc(c2)COC/1 [Pacritinib] | 1.06 (inactive) |
| Nc1[nH]c(=O)ncc1F [Fluorocytosine] | 1.08 (inactive) |
| CC(C)=CCC/C(C)=C/CC/C(C)=C/CC/C(C)=C/CC1=C(C)C(=O)c2ccccc2C1=O [Menatetrenone] | 1.18 (inactive) |
| C#C[C@]1(O)CC[C@H]2[C@@H]3CCc4cc(OC5CCCC5)ccc4[C@H]3CC[C@@]21C [Quinestrol] | 1 (inactive) |
| O=c1cc[nH]c(=O)[nH]1 [Uracil] | 1.01 (inactive) |
| N#CC1(c2ccc(NC(=O)c3cccnc3NCc3ccncc3)cc2)CCCC1 [Apatinib] | 1.13 (inactive) |
| CO[C@H]1C[C@@H]2CC[C@@H](C)[C@@](O)(O2)C(=O)C(=O)N2CCCC[C@H]2C(=O)O[C@H]([C@H](C)C[C@@H]2CC[C@@H](OCCO)[C@H](OC)C2)CC(=O)[C@H](C)/C=C(\C)[C@@H](O)[C@@H](OC)C(=O)[C@H](C)C[C@H](C)/C=C/C=C/C=C/1C [Everolimus] | 0.834 (inactive) |
| CS(=O)(=O)OCCCCOS(C)(=O)=O [Busulfan] | 1.13 (inactive) |
| COc1ccc([C@@H]2CC(=O)c3c(O)cc(O)cc3O2)cc1O [Hesperetin] | 1.05 (inactive) |
| Cc1c(C)c2c(c(C)c1O)CCC(C)(COc1ccc(CC3SC(=O)NC3=O)cc1)O2 (configuration not stated) [Troglitazone] | 1.12 (inactive) |
| CC(C)C[C@H](NC(=O)[C@H](CCc1ccccc1)NC(=O)CN1CCOCC1)C(=O)N[C@@H](Cc1ccccc1)C(=O)N[C@@H](CC(C)C)C(=O)[C@@]1(C)CO1 [Carfilzomib] | 0.018 (active) |
| CCN(c1cc(-c2ccc(CN3CCOCC3)cc2)cc(C(=O)NCc2c(C)cc(C)[nH]c2=O)c1C)C1CCOCC1 | 0.967 (inactive) |
| Oc1ccc(/C=C/c2cc(O)cc(O)c2)cc1 [Resveratrol] | 1.16 (inactive) |
| COc1cc2nccc(Oc3ccc(NC(=O)C4(C(=O)Nc5ccc(F)cc5)CC4)cc3)c2cc1OC [Cabozantinib] | 0.427 (active) |
| Nc1nc(=O)c2c([nH]1)NCC(CNc1ccc(C(=O)N[C@@H](CCC(=O)[O-])C(=O)[O-])cc1)N2C=O.[Ca+2] (some centres not stated) [Calcium folinate] | 1.31 (inactive) |
| CC1(COc2ccc3c(c2)ncn3-c2ccc3cccc(N4CCC(N)CC4)c3n2)COC1 [Crenolanib] | 1.35 (inactive) |
